Shown are actives, neighbours in structure and some others; about 2.2% of the full set was active somewhere.
IL2 activator: qHTS of IL-2 Activators. IL-2 activation reporter assay, cell-based qHTS; stimulated with anti-CD3/CD4/CD28 beads; in transgenic mouse T cells. activation, % (series mostly up to about 46 µM). actives 0.065% (n = 360,000). AID 652025, 2013; in the data active = activation above about 50%; inconclusive = mostly about 30% to 49%; note: 0% is about no effect
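Unstimulated transgenic mouse T cells preincubated 60 min with compound, then stimulated with anti-CD3/anti-CD4-coated beads plus anti-CD28 for 18 h at 37 degrees C. IL-2 response read as EGFP and DsRed fluorescence by plate cytometry.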
rTrxR1 inhibitor: qHTS Assay for Inhibitors of Mammalian Selenoprotein Thioredoxin Reductase 1 (TrxR1): qHTS; Potency, µM (top dose mostly 114 µM), without a hit: at the top dose activity change, negative = inhibition, hits mostly inhibitors; AID 588453, 2011; actives 1% (n = 390,000); recombinant rTrxR1, NADPH fluorescence consumption, selenite substrate; note: potency is the fitted concentration of half-maximal effect; % is set by controls: 0 for no effect and ±100 for the full control effect; nearly all actives have a fitted effect of over 65% in size
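Rat TrxR1 (90 nM in the dispensed reagent) was pre-reduced with 400 uM NADPH for 5 min at room temperature, then incubated with compound for 15 min. After 400 uM selenite was added, NADPH fluorescence (Ex 340/Em 450 nm) was followed for 8 min.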
mIDH1 inhibitor: qHTS for Inhibitors of mutant isocitrate dehydrogenase 1 (IDH1): qHTS; Isocitrate dehydrogenase [NADP] cytoplasmic (Homo sapiens), O75874; IDH1-R132H enzyme, NADPH consumption, diaphorase/resazurin fluorescence; Potency, µM (titrated, usually from 76.6 µM), without a hit: top-dose activity change, negative = inhibition, usual class: inhibitors; actives 0.093% (n = 390,000); note: potency is the fitted concentration of half-maximal effect; % is set by controls: 0 for no effect and ±100 for the full control effect; nearly all actives have a fitted effect of over 65% in size
Target sequence (O75874 whole entry R132H, stated change not applied): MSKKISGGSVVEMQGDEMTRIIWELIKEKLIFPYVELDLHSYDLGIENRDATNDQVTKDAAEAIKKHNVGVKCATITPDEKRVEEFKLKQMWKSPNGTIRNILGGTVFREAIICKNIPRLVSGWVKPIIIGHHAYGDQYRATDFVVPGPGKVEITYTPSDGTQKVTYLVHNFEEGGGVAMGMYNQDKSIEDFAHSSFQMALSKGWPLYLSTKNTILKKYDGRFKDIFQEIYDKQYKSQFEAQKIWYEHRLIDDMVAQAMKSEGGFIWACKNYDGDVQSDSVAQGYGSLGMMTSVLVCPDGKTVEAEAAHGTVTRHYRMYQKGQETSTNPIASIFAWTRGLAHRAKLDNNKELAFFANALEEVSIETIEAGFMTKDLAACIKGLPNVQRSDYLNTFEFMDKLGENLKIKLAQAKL
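IDH1-R132H (0.5 ug/mL) preincubated 30 min with compound, then NADPH (0.016 mM) and alpha-KG (2 mM) added; 80 min at RT, pH 7.5. Remaining NADPH coupled via diaphorase/resazurin to fluorescence (540/590 nm); concentration-response curves normalized to no-enzyme control.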
BRCA1 expr up: qHTS Assay to Identify Small Molecule Activators of BRCA1 Expression | MCF7-BRCA1-FFLuc reporter, luminescence, 48 h; response scale: scaled: vehicle 0%, 10 µM genistein 100% | Potency, µM (series often up to 46.1 µM), for inactives: top-dose activation, actives largely listed as activators | actives 1.1% (n = 380,000) | AID 624202, 2012; note: potency is the fitted concentration of half-maximal effect; nearly all actives have a fitted effect of over 80% in size
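MCF7-BRCA1-FFLuc, 2000 cells/well; 2 h attach, 37 °C/5% CO2; compound 48 h; luciferase substrate 15 min; luminescence end-point. Norm. to genistein 10 microM max activation and DMSO; concentration-response curves fitted.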
TrxR1 substrate: qHTS Assay for Substrates of Mammalian Selenoprotein Thioredoxin Reductase 1 (TrxR1): qHTS; actives 0.01% (n = 390,000); Potency, µM (titrated, usually from 114 µM), for the others: top-dose activity change, negative = substrate turnover; purified TrxR1 substrate turnover, NADPH consumption readout; Thioredoxin reductase 1, cytoplasmic (Rattus norvegicus), O89049; note: potency is the fitted concentration of half-maximal effect; % is set by controls: 0 for no effect and ±100 for the full control effect; nearly all actives have a fitted effect of over 50% in size
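Rat TrxR1, dispensed at 90 nM, was prereduced with 400 uM NADPH (final) for 5 min at ~22 deg C, then incubated with compound 15 min before 400 uM selenite. A first-read NADPH fluorescence drop versus no-compound background flagged substrates.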
Giardia kill: Small Molecules that selectively kill Giardia lamblia: qHTS; Giardia lamblia trophozoite viability; activity change, % at 7.66 µM, hits read low; actives 0.15% (n = 340,000); AID 540267, 2011; in the data active = activity change below about -80%; inconclusive = between about -30% and that limit;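 note: parasites exposed to compound for two days anaerobically before the ATP read; % is set by controls: 0 for no effect and ±100 for the full control effect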
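Trophozoite viability was measured as ATP-dependent luminescence, read 15-30 min after reagent addition. Before that, parasites at 100 cells/well were exposed to compounds for 48 h, anaerobically, at 37 deg C.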
The depositor's hits bear a star; ? = inconclusive; . = no result given; [ ] = dose if it differs, or a comment. Unless noted, calls come from the whole dose curve; as a rule, active = well fitted curve in the direction sought with a large enough effect; inconclusive = small, poorly fitted or top-dose-only effect, or another doubt; inactive = no such curve, though single readings can be large; an effect the other way counts as inactive or inconclusive.

SMILES | IL2 activator | rTrxR1 inhibitor | mIDH1 inhibitor | BRCA1 expr up | TrxR1 substrate | Giardia kill
O=c1[nH]c(SCc2ccccc2)ncc1S(=O)(=O)c1ccccc1 | . | 9.2% | . | 0.0% | -0.1% | 3.1
Cc1ccc(C(=O)NC(=O)OCCn2c(C)cnc2[N+](=O)[O-])cc1 | 3.2 | 8.9%[57.1 µM] | -5.1% | 0.1% | -1.3%[57.1 µM] | -87.7*
Cc1ccc(S(=O)(=O)N/N=C/c2ccc(O)c(O)c2)cc1[N+](=O)[O-] | -1.9 | 11.2µM* | -10.2% | 1.1% | 1.5% | 8.8
O=C1CN(C(=O)COc2ccc([N+](=O)[O-])cc2Cl)c2ccccc2N1 | 0.4 | 2.9% | -3.2% | 11.2µM* | -2.0% | ?
CC(=O)c1cccc(Nc2ccc(Br)cc2)c1 | 0.4 | . | . | 10µM* | . | .
COc1ccc(Nc2cnn(-c3nc4ccccc4s3)c(=O)c2Cl)cc1 | -5.6 | 3.16µM* | 2.0% | -45.1% | -2.3% | -28.1
CCc1ccccc1NC(=O)c1ccc(CN2C(=O)CCn3nc(C)cc32)cc1 | . | 27.5% | -3.4% | . | 3.0% | .
Oc1ccc(-c2csc(Nc3ncccn3)n2)c(O)c1 | 0.1 | 10.4%[57.1 µM] | -1.6% | 4.47µM* | 4.4%[57.1 µM] | -2.7
CCOC(=O)c1cnn(-c2ccc(C)cc2)c1N | 3.1 | -2.4% | -0.9% | 11.2µM* | -2.7% | 1.3
Cc1nn(CCC(=O)N2CCN(c3ccccc3)CC2)c(C)c1S(=O)(=O)N1CCCC1 | . | 13.8%[57.1 µM] | 15.4% | -4.7% | 3.0%[57.1 µM] | .
CCS(=O)(=O)N1Cc2ccccc2CC1C(=O)Nc1ccc(C)cc1 (configuration not stated) | 1.9 | -10.2% | 2.9% | -2.4%[1.84 µM] | -1.0% | -3.0
CCn1cc(/C=C/c2cc[n+](C)cc2)c2ccccc21 | 112.9* | -7.9% | 1.2% | -69.9% | -10.4% | 15.2
Cc1ccc(S(=O)(=O)/N=C2\C=C(NS(=O)(=O)c3ccccc3)C(=O)c3ccccc32)cc1 | -3.2 | ? | 11.0% | -49.4% | -14.6% | -0.7
CCCCc1ccc(-c2nc(N)n[nH]2)cc1 | -2.1 | 4.6% | 14.7% | 7.94µM* | 0.9% | -9.6
Cc1cc(C)cc(OCC(=O)Nc2nonc2-c2ccc(Br)cc2)c1 | . | 7.0% | . | . | -7.8% | .
COc1cc2[nH]c(=O)n(CCCCCC(=O)NCCc3ccccc3)c(=O)c2cc1OC | . | 17.4%[2.29 µM] | 3.5% | -2.3% | -1.0% | .
Cc1ccc(NC(=O)c2nnn(-c3cc(C)cc(C)c3)c2N)cc1 | 1.1 | -0.1% | -2.8% | 112.7% | -4.9% | 8.3
CCOC(=O)c1cccc(C2=CC(=O)C[C@H](c3ccc(OC)cc3)C2)c1 | 0.7 | 11.8% | 6.5% | 11.2µM* | 5.1%[57.1 µM] | -1.0
COc1ccc(C2CC(=O)c3cnc4c(-c5ccccc5)c(C)nn4c3C2)c(OC)c1 (configuration not stated) | . | 3.7% | -5.6% | -17.7% | -1.6%[11.4 µM] | .
Cn1nnc2c(NCc3ccccc3Cl)ncnc21 | . | 5.1%[57.1 µM] | -15.1% | . | 5.1%[57.1 µM] | .
CCC(=O)Oc1oc(-c2ccccc2)nc1C=Nc1ccccc1OC | -3.0 | ? | -1.0% | -13.4% | -12.2% | 10.5
CC(=O)OCCCNc1cc(Sc2nc3ccccc3s2)c2nonc2c1[N+](=O)[O-] | 1.7 | 0.316µM* | 4.3% | -18.4% | -2.5% | 8.9
Cc1cccc(-c2cc3nc(C)cc(C)n3n2)c1 | -0.2 | 17.4%[57.1 µM] | 15.1% | 1.58µM* | 9.5%[57.1 µM] | -12.9

Compound activity: PubChem BioAssay, National Center for Advancing Translational Sciences (NCATS)
